# Experimental data published in published antibiotic growth screens (doi:10.1016/j.cell.2020.01.021).
# The full ranking holds about 2,300 compounds; the median of “relative growth” is about 1, and the lowest 2% start at about 0.046. These entries were drawn from the full list.
# Test system: E. coli BW25113
# Assay: relative growth (fraction of control); higher = less inhibition
# Conditions: 50 µM
row,SMILES,relative growth
1,CNCC(O)c1ccc(O)c(O)c1.O=C(O)C(O)C(O)C(=O)O (stereo not drawn),1.17
2,CCOC(=O)C(CCc1ccccc1)NC(C)C(=O)N1CCCC1C(=O)O.O=C(O)C=CC(=O)O (stereo not drawn),1.07
3,COCCCOc1cc(CC(CC(N)C(O)CC(C(=O)NCC(C)(C)C(N)=O)C(C)C)C(C)C)ccc1OC.O=C(O)C=CC(=O)O (stereo not drawn),0.978
4,C#CCCCCCCCCCCCC(O)CC(O)CO.C=CCCCCCCCCCCCC(O)CC(O)CO (stereo not drawn),0.979
5,COc1ccc(CN(CCN(C)C)c2ccccn2)cc1.O=C(O)C=CC(=O)O,1.09
6,CN1CCC(=C2c3ccccc3CCc3sccc32)CC1.O=C(O)CC(O)C(=O)O,1.07
7,CC(C)=CCCC(C)C1CCC2(C)C3=C(CCC12C)C1(C)CCC(O)C(C)(C)C1CC3 (stereo not drawn),0.918
8,CCC1OC(=O)C(C)C(OC2CC(C)(OC)C(O)C(C)O2)C(C)C(OC2OC(C)CC(N(C)C)C2O)C(C)(O)CC(C)C(=O)C(C)C(O)C1(C)O (stereo not drawn),0.394
9,C[N+]1(CCCCC[N+]2(C)CCCC2)CCCC1.O=C([O-])C(O)C(O)C(=O)O.O=C([O-])C(O)C(O)C(=O)O,0.992
10,OCC(O)C(O)C(O)CO (stereo not drawn),0.987
11,CN(C)CCOC(C)(c1ccccc1)c1ccccn1.O=C(O)CCC(=O)O (stereo not drawn),0.787
12,CN(C)CCC(c1ccccc1)c1ccccn1.O=C(O)C=CC(=O)O (stereo not drawn),0.966
13,O=c1ccc2ccccc2o1,1.09
14,CN(C)CCOC(c1ccc(Cl)cc1)c1ccccn1.O=C(O)C=CC(=O)O (stereo not drawn),0.986
15,NC(CO)(CO)CO.O=C(c1ccccc1)c1ccc2n1CCC2C(=O)O (stereo not drawn),0.914
16,CCN(CC)CCc1nc(-c2ccccc2)no1.O=C(O)CC(O)(CC(=O)O)C(=O)O,0.968
17,CC(C)NCC(O)COc1ccc(COCCOC(C)C)cc1.O=C(O)C=CC(=O)O (stereo not drawn),1.04
18,CN1CCCC1CCOC(C)(c1ccccc1)c1ccc(Cl)cc1.O=C(O)C=CC(=O)O (stereo not drawn),1.01
19,CN1CCCC1c1cccnc1.O=C(O)C(O)C(O)C(=O)O.O=C(O)C(O)C(O)C(=O)O (stereo not drawn),1.14
20,C[N+](C)(C)CCO.Cn1c(=O)c2[n-]cnc2n(C)c1=O,1.06
21,CN(C)CCOc1ccc(C(=C(CCCl)c2ccccc2)c2ccccc2)cc1.O=C(O)CC(O)(CC(=O)O)C(=O)O,0.722
22,Cc1c(OCC(F)(F)F)ccnc1CS(=O)c1nc2ccccc2[nH]1 (stereo not drawn),1.01

row,SMILES,relative growth
1,NCC(O)c1ccc(O)c(O)c1.O=C(O)C(O)C(O)C(=O)O (stereo not drawn),1.12
2,CN(C)CCC(c1ccc(Br)cc1)c1ccccn1.O=C(O)C=CC(=O)O (stereo not drawn),1.04
3,COc1ccc2c3c1OC1CC(O)C=CC31CCN(C)C2 (stereo not drawn),0.936
4,CN1CCCN=C1C=Cc1cccc(O)c1.O=C(O)c1cc2ccccc2c(Cc2c(O)c(C(=O)O)cc3ccccc23)c1O,1.1
5,C=C1C2CCC3(C)C(c4ccoc4)OC(=O)CC13OC1CC(O)C(C)(C)C(CC(=O)OC)C12C (stereo not drawn) [3alpha-HYDROXY-3-DEOXYANGOLENSIC ACID METHYL ESTER],1.03
6,OCC(O)C(O)CO (stereo not drawn),0.882
7,Cl.NC(=O)CCC(N)C(=O)O (stereo not drawn),1.03
8,CCN(CCCc1ccccc1)CCCc1ccccc1.O=C(O)CC(O)(CC(=O)O)C(=O)O,0.881
9,CN(C)CC(c1ccc(O)cc1)C1(O)CCCCC1.O=C(O)CCC(=O)O (stereo not drawn),1.14
10,CC1=C(C(=O)O)N2C(=O)C(NC(=O)C(N)c3ccccc3)C2SC1 (stereo not drawn),1.03
11,O=C(O)C=CC(=O)O.OCCOCCN1CCN(C2=Nc3ccccc3Sc3ccccc32)CC1,0.3
12,CC1CC2C3CCC4=CC(=O)C=CC4(C)C3(F)C(O)CC2(C)C1(O)C(=O)CO (stereo not drawn),0.933
13,C1CCC(C(CC2CCCCN2)C2CCCCC2)CC1.O=C(O)C=CC(=O)O (stereo not drawn),0.52
14,CCN1CCCC1CNC(=O)c1cc(S(N)(=O)=O)ccc1OC (stereo not drawn),1.04
15,CC12CCC(CC1)C(C)(C)O2,1.06
16,Cc1ccccc1C(OCCN(C)C)c1ccccc1.O=C(O)CC(O)(CC(=O)O)C(=O)O (stereo not drawn),1.01
17,COCCCCC(=NOCCN)c1ccc(C(F)(F)F)cc1.O=C(O)C=CC(=O)O,0.949
18,Nc1nc(N)nc(-c2cc(Cl)ccc2Cl)n1.O=C(O)C=CC(=O)O,1.04
19,CC(N)C(O)c1cccc(O)c1.O=C(O)C(O)C(O)C(=O)O (stereo not drawn),0.957
20,Cc1ccc(S(=O)(=O)O)cc1.NC1CCN(c2nc3c(cc2F)c(=O)c(C(=O)O)cn3-c2ccc(F)cc2F)C1.O (stereo not drawn),0.0925
21,C=CC1=C(C)c2cc3[nH]c(cc4nc(cc5[nH]c(cc1n2)c(C)c5CCC(=O)O)C(CCC(=O)O)=C4C)c(C)c3C=C,2.63
22,CNC(C)C1CCC(N)C(OC2C(N)CC(N)C(OC3OCC(C)(O)C(NC)C3O)C2O)O1.O=S(=O)(O)O (stereo not drawn),0.786

row,SMILES,relative growth
1,Cc1cc(C=Cc2ccc3cc(N(C)C)ccc3[n+]2C)c(C)n1-c1ccccc1.O=C([O-])c1cc2ccccc2c(Cc2c(O)c(C(=O)O)cc3ccccc23)c1O,0.996
2,CC(C)Cc1ccc(C(C)C(=O)O)cc1 (stereo not drawn),0.933
3,CCN(CC)C(=O)N1CCN(C)CC1.O=C(O)CC(O)(CC(=O)O)C(=O)O,1.1
4,O=C(O)c1cc2ccccc2c(Cc2c(O)c(C(=O)O)cc3ccccc23)c1O.OCCOCCN1CCN(C(c2ccccc2)c2ccc(Cl)cc2)CC1,1.17
5,CC(CN(C)C)CN1c2ccccc2CCc2ccccc21.O=C(O)C=CC(=O)O (stereo not drawn),1.01
6,CCCCCCCCCCCCCCCC(=O)NCCO,1.06
7,"COC1C(C(=O)O)OC(C)C(O)C1O.COC1OC(C(=O)O)C(O)C(O)C1O (stereo not drawn) [ALGINIC ACID [Mol Wt ~200,000; monomers shown]]",0.862
8,CN1CCC(=C2c3ccccc3CC(=O)c3sccc32)CC1.O=C(O)C=CC(=O)O,1.03
9,C=CC1CN2CCC1CC2C(O)c1ccnc2ccc(OC)cc12.O=C(O)C(O)C(O)C(O)C(O)CO (stereo not drawn),0.949
10,CC(=O)c1ccc2c(c1)N(CCCN(C)C)c1ccccc1S2.O=C(O)C=CC(=O)O,0.983
11,CC1OC(OC2C(O)CC(OC3C(O)CC(OC4CCC5(C)C(CCC6C5CC(O)C5(C)C(C7=CC(=O)OC7)CCC65O)C4)OC3C)OC2C)CC(O)C1O (stereo not drawn),1.13
12,Cl.Cl.O=C(O)COCCN1CCN(C(c2ccccc2)c2ccc(Cl)cc2)CC1 (stereo not drawn),0.982
13,C[N+](C)(C)CC(O)CC(=O)[O-] (stereo not drawn),0.989
14,CCOC(=O)C1=C(COCCN)NC(C)=C(C(=O)OC)C1c1ccccc1Cl.O=S(=O)(O)c1ccccc1 (stereo not drawn),0.929
15,COCCc1ccc(OCC(O)CNC(C)C)cc1.O=C(O)C(O)C(O)C(=O)O (stereo not drawn),1.17
16,COC1C(O)C(O)C(O)C(O)C1O (stereo not drawn),0.97
17,COc1cccc2c1C(=O)c1c(O)c3c(c(O)c1C2=O)CC(O)(C(=O)CO)CC3OC1CC(N)C(O)C(C)O1 (stereo not drawn),1.02
18,Cn1c(=O)c2[nH]cnc2n(C)c1=O,1.07
19,CN1CCC(=C2c3ccccc3Sc3ccccc32)CC1.O=C(O)C=CC(=O)O,0.967
20,CC[N+](CC)(CC(=O)Nc1c(C)cccc1C)Cc1ccccc1.O=C([O-])c1ccccc1,1.01
21,O=c1[nH]cc(F)c(=O)[nH]1,0.475
22,COc1ccc(CC2c3cc(OC)c(OC)cc3CC[N+]2(C)CCC(=O)OCCCCCOC(=O)CC[N+]2(C)CCc3cc(OC)c(OC)cc3C2Cc2ccc(OC)c(OC)c2)cc1OC.O=S(=O)([O-])c1ccccc1.O=S(=O)([O-])c1ccccc1 (stereo not drawn),0.995

row,SMILES,relative growth
1,CCN(CC)CCOc1ccc(C(=C(Cl)c2ccccc2)c2ccccc2)cc1.O=C(O)CC(O)(CC(=O)O)C(=O)O,0.86
2,CCOC(=O)Nc1ccc(NCc2ccc(F)cc2)nc1N.O=C(O)C=CC(=O)O,0.989
3,Cc1cc2nc3c(=O)[nH]c(=O)nc-3n(CC(O)C(O)C(O)COP(=O)([O-])O)c2cc1C.[Na+] (stereo not drawn),0.981
4,CCC(C)C1OC2(CCC1C)CC1CC(CC=C(C)C(OC3CC(OC)C(OC4CC(OC)C(O)C(C)O4)C(C)O3)C(C)C=CC=C3COC4C(O)C(C)=CC(C(=O)O1)C34O)O2 (stereo not drawn),0.874
5,CN(C)CCOC(c1ccccc1)c1ccccc1.Cn1c(=O)c2[nH]c(Cl)nc2n(C)c1=O,0.0491
6,Cn1c(=O)cc(N2CCCC(N)C2)n(Cc2ccccc2C#N)c1=O.O=C(O)c1ccccc1 (stereo not drawn),1.05
7,O.OCC(O)C(O)C(OC1OC(CO)C(O)C(O)C1O)C(O)CO (stereo not drawn),0.993
8,CC12CCC3c4ccc(O)cc4CCC3C1CC(O)C2O (stereo not drawn),1.07
9,CC(CN(C)C)CN1c2ccccc2Sc2ccccc21.O=C(O)C(O)C(O)C(=O)O (stereo not drawn),0.971
10,CC(=O)NCC(=O)O.CC(=O)NCC(=O)O.N=C(N)c1ccc(N=NNc2ccc(C(=N)N)cc2)cc1,1.01
11,CCOCC(O)COc1ccc(NC(=O)CC[S+](C)C)cc1.Cc1ccc(S(=O)(=O)[O-])cc1 (stereo not drawn),1.09
12,O=C(O)CC(O)(CC(=O)O)C(=O)O,1.02
13,CN(CCOc1ccc(CC2SC(=O)NC2=O)cc1)c1ccccn1.O=C(O)C=CC(=O)O (stereo not drawn),0.921
14,CC(C)C(=O)Oc1ccc(CO)cc1C(CCN(C(C)C)C(C)C)c1ccccc1.O=C(O)C=CC(=O)O (stereo not drawn),0.804
15,C[n+]1cc2c3c(ccc2c2ccc4cc5c(cc4c21)OCO5)OCO3.[Cl-],0.639
16,CC(CCC(=O)O)C1CCC2C3C(O)CC4CC(O)CCC4(C)C3CCC12C (stereo not drawn),0.976
17,CCOCCn1c(N2CCCN(C)CC2)nc2ccccc21.O=C(O)C=CC(=O)O.O=C(O)C=CC(=O)O,1.11
18,NCC1OC(OC2C(N)CC(N)C(OC3OC(CO)C(O)C(N)C3O)C2O)C(O)C(O)C1O.O=S(=O)(O)O (stereo not drawn),0.935
19,CC(C)(C)NCC(O)COc1nsnc1N1CCOCC1.O=C(O)C=CC(=O)O (stereo not drawn),0.974
20,CCCc1nn(C)c2c(=O)[nH]c(-c3cc(S(=O)(=O)N4CCN(C)CC4)ccc3OCC)nc12.O=C(O)CC(O)(CC(=O)O)C(=O)O,0.963
21,C[N+](C)(CCOc1ccccc1)Cc1ccccc1.O=C([O-])c1cc2ccccc2cc1O,0.93
22,COc1cccc2c1C(=O)c1c(O)c3c(c(O)c1C2=O)CC(O)(C(=O)CO)CC3OC1CC(N)C(O)C(C)O1.Cl (stereo not drawn),1.02
